# According to PubChem BioAssay AID686978 (National Center for Advancing Translational Sciences (NCATS), 2013):
# The whole screen tested about 420,000 compounds, of which about 64,000 (15%) were called active. Inconclusive results (about 27%) are left out. The list is a sample of the results. Unmarked numbers belong to inactive results. The call rests on the fitted dose curve; in most records, active means well fitted inhibition curve with a large enough effect; inconclusive means small, poorly fitted or top-dose-only effect; inactive means flat fitted curve, though single readings scatter.
# Test: qHTS for Inhibitors of human tyrosyl-DNA phosphodiesterase 1 (TDP1): qHTS in cells in absence of CPT; further: nearly all actives have a fitted effect of over 55% in size
# Conditions: DT40 Tdp1-/- hTDP1 cells, no CPT, ATP luminescence, 48 h; activity change, negative = growth inhibition: at 46.2 µM (top of the series)
# Procedure, shortened: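 A cellular qHTS used chicken DT40 cells lacking endogenous Tdp1 but carrying stably transfected human TDP1. Compounds were applied without camptothecin, and cell growth kinetics were judged by ATP-dependent luminescence after ≥48 hr.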
# On the % scale 0 is the no-effect control and ±100 the full control effect; potency means the concentration at half of the fitted maximal effect.
SMILES,"activity change, negative = growth inhibition",Potency
COc1ccc(C(C)(O)c2nc(-c3cc(F)cc(F)c3)cs2)cc1 (configuration not stated),,16.4 µM (active)
O=C(Nc1cccc(Cc2ccccc2)c1)Nc1ccc2nc([C@@H]3O[C@H](CO)[C@@H](O)[C@H](O)[C@H]3O)[nH]c2c1,-1.67%,
Cn1nc(C(=O)OCC(=O)N(Cc2ccccc2)C(C)(C)C)c2ccccc2c1=O,-26.5%,
CCC(=O)N1CCc2cc(S(=O)(=O)NC(C(=O)N3CCc4ccccc4C3)C(C)C)ccc21 (configuration not stated),-0.707%,
COc1ccc(CCNC(=O)CN(c2ccccc2)S(C)(=O)=O)cc1,-14.2%,
COc1ccc(NC(=O)CC2C(=O)OCC3CCCCN32)cc1Cl (configuration not stated),-13.6%,
CCOC(=O)c1cc(OC(=O)c2ccccc2Cl)n(-c2ccccc2)n1,6.19%,
Cc1cc(C)cc(C(=O)NC2C(=O)N3C(C(=O)O)=C(CSc4nnc(C)s4)CSC23)c1 (configuration not stated),7.63%,
CC(C)c1nnc(NC(=O)C2CCCN2S(=O)(=O)c2ccc(Cl)cc2)s1 (configuration not stated),-18.8%,
CCOc1ccc(N2C(=O)CN(c3cccc4ccccc34)C2=S)cc1,-24.5%,
CC(C)(C)c1cc(=O)n2c(nc3ccccc32)[nH]1,-13.8%,
CC(C)CNc1ncnc2c1nnn2C,-1.79%,
Cc1[nH]n(-c2ccccc2)c(=O)c1/C=N/NC(=O)c1ccoc1C,,1.84 µM (active)
CO/N=C(\C(=O)N[C@@H]1C(=O)N2C(C(=O)O)=C(C[N+]3(C)CCCC3)CS[C@H]12)c1csc(N)n1,,inactive
Cc1ccc(CNC(=O)C2CC(=O)N(C3CCCCCCC3)C2)cc1 (configuration not stated),-3.8%,
COc1cc(C(=O)NCc2ccncc2)cc(Br)c1OCc1ccccc1,,23.1 µM (active)
Cc1cc(C)nc(N/N=C/c2ccncc2)n1,1.16%,
CCCN1C(=O)C(O)(CC(=O)c2ccc(CC)cc2)c2cc(Br)ccc21 (configuration not stated),,6.51 µM (active)
CCOP1(=O)C=C(C(C)(C)C)OC1c1ccc(F)cc1 (configuration not stated),-5.51%,
O=C1C=C(NCCNc2c(F)c(F)c(CO)c(F)c2F)CCC1,-8.45%,
O=C1OC(Oc2ccc(Br)cc2)(c2ccccc2)c2ccccc21 (configuration not stated),-16.8%,
O=C1c2ccccc2S(=O)(=O)N1Cc1c(F)cccc1Cl,-21.6%,

SMILES,"activity change, negative = growth inhibition",Potency
CCOc1ccc(C2C(C(=O)O)c3ccccc3C(=O)N2CCN2CCOCC2)cc1 (configuration not stated),-4.91%,
O=C(NCc1cccnc1)Nc1cccc(NC(=O)NCc2cccnc2)c1F,12.9%,
CC(C)c1cc(C(=O)O)n[nH]1,-6.63%,
O=C(NC1CCN(Cc2ccccc2)CC1)c1ccc(Oc2cc(Cl)cc(Cl)c2)o1,,18.4 µM (active)
Cc1cc(NC(=O)CSc2nc(=O)cc(N)n2-c2ccc(F)cc2)no1,9.07%,
COc1ccc(C(C[N+](=O)[O-])n2nc(C)cc2C)cc1 (configuration not stated),,6.51 µM (active)
COc1ccc(CC(=O)Nc2ccc(-c3nnc(-c4ccc(C)cc4)o3)cc2)cc1,-10.4%,
Cc1cnc(NC(=O)CSc2nnc(C)s2)s1,7.27%,
COc1cccc(NC(=O)CN2C(=O)c3ccccc3Sc3ncccc32)c1,,18.4 µM (active)
COc1ccc(C(C#N)Nc2ccccc2C)cc1 (configuration not stated),8.96%,
COc1cccc(NC(=O)CN(C)C(=O)Cc2ccc(Cl)cc2Cl)c1,-1.62%,
CCCCn1c(N)c(N(CCC(C)C)C(=O)c2ccc([N+](=O)[O-])o2)c(=O)[nH]c1=O,-25.2%,
CCOC(=O)c1cccnc1NC(=O)c1ccncc1,7.91%,
CN(C)/C=C(/C(=O)c1ccccc1Cl)S(C)(=O)=O,-2.14%,
C#CCN1C(=O)C(O)(CC(=O)c2cc(OC)ccc2OC)c2ccccc21 (configuration not stated),,16.4 µM (active)
C=CCSC1=C(C#N)C(c2cc(Br)c(O)c(OC)c2)CC(=O)N1 (configuration not stated),-1.88%,
Cn1c(C(=O)Nc2cccc(C(F)(F)F)c2)cc2c(=O)n3ccccc3nc21,,9.2 µM (active)
Cc1csc(NC(=S)Nc2cccc(Cl)c2)n1,,4.61 µM (active)
Cc1cc(OCC(=O)Nc2c(C)n(C)n(-c3ccccc3)c2=O)ccc1[N+](=O)[O-],1.98%,
O=C(O)C1C2C=CC(C2)C1C(=O)N1CCN(CCO)CC1 (configuration not stated),1.64%,
CC(C)NC(=O)Nc1cccc2c1O[C@@H](CN(C)S(=O)(=O)c1ccc(F)cc1)[C@@H](C)CN([C@H](C)CO)C2=O,-21.8%,
COc1ccc(NC(=O)C(=O)NCc2ccco2)cc1,-2.26%,

SMILES,"activity change, negative = growth inhibition",Potency
O=c1c(CCc2ccccc2)nc2cncnc2n1C1CC1,-20.2%,
O=C(Cn1nnc2ccccc2c1=O)NCc1ccc(Cl)cc1,-26.9%,
Cc1cccc(OCCC(=O)Nc2cc(S(=O)(=O)N3CCCCC3)ccc2N2CCOCC2)c1,,20.6 µM (active)
O=C(COC(=O)c1n[nH]c2ccccc12)NCc1ccccc1,-3.5%,
CN(CC(=O)Nc1ccccc1Cl)C(=O)COc1cccc2c1OC(C)(C)C2,-23.2%,
CCOc1ccc(OCC)c(NS(=O)(=O)c2ccc3[nH]c(=O)ccc3c2)c1,1.43%,
COc1cc(NS(=O)(=O)c2ccc(NC(C)=O)cc2)cc(OC)c1,,8.2 µM (active)
O=C1NN(c2ccccc2)C(=O)/C1=C/c1ccc(-c2cccc(C(=O)O)c2)o1,4.78%,
CCCCOc1ccc(C(=O)NN2CCN(C)CC2)cc1,0.162%,
CCOc1ccc(/C=N/NC(=O)CSc2ccccn2)cc1O,-21%,
NS(=O)(=O)c1ccc(NC(=O)/C=C/c2ccccc2Cl)cc1,-8.85%,
Cc1c(Cl)c([N+](=O)[O-])nn1CCCC(=O)NC(C)c1ccccc1 (configuration not stated),-5.76%,
Cc1noc(/C=C/c2ccco2)c1S(=O)(=O)N1CCC(C(=O)Nc2ccc(Cl)cn2)CC1,,18.4 µM (active)
Cc1cccc(OCC(=O)Nc2ccc(C(=O)O)cc2NC(=O)COc2cccc(C)c2)c1,-3.15%,
COc1ccc(C(=O)CSc2nccc(=O)[nH]2)cc1,-14.2%,
O=C(COC(=O)CN1C(=O)C2CCCCC2C1=O)Nc1ccc(F)c(F)c1F (configuration not stated),10.7%,
CC1(C)CC(=O)C=C(NCCN2CCNCC2)C1,-10.8%,
COc1ccc(-c2nc(Cn3c(=O)cc(C)c4c(C)nn(-c5ccccc5)c43)c(C)o2)c(OC)c1,,20.6 µM (active)
CSc1ccccc1NC(=O)Cc1ccc(Br)cc1,-19.4%,
CC(=O)NC1(c2cccc(F)c2)CCN(CC(=O)NC(C)C)CC1,-3.98%,
Cc1ccc2sc(NNC(=O)c3ccc4c(c3)OCCO4)nc2c1C,-29%,
CN1OC[C@@H]2CN(C(=O)C(C)(C)C)[C@H](c3ccc(-n4ccnc4)cc3)C[C@@H]21,0.376%,

SMILES,"activity change, negative = growth inhibition",Potency
CCOc1ccc(C2CC(=O)c3c([nH]c(C(=O)OCc4ccccc4)c3C)C2)cc1 (configuration not stated),,13 µM (active)
COc1ccc(OC)c(S(=O)(=O)Nc2ccccc2F)c1,-7.95%,
C[C@H]1CN([C@@H](C)CO)C(=O)Cc2cc(NS(C)(=O)=O)ccc2O[C@@H]1CN(C)CC1CC1,-11%,
C#Cc1ccc([C@@H]2C=C(C(=O)O)O[C@H](OCCCCO)C2)cc1,-15.9%,
COc1ccc(C)cc1NC(=O)CCS(=O)(=O)c1cccc2nonc12,-7.48%,
COc1cccc(NC(=O)CN(C)CC(=O)Nc2ccc3c(c2)CCC3)c1,-4%,
COc1ccccc1Oc1ccc(N2CC(C(=O)OCC(=O)c3ccc(F)cc3)CC2=O)cc1 (configuration not stated),-21.1%,
CCCC(=O)N1CCC1(C)C(=O)Nc1ccc(-n2cncn2)cc1 (configuration not stated),-2.82%,
CCN(CCO)C(=S)Nc1cc(C(=O)OC)ccc1C(=O)OC,-16.3%,
CCc1oc(-c2ccc(OC)cc2)c(C(=O)OCCCCCO)c1C(C)OCCO (configuration not stated),,16.4 µM (active)
O=C(CSc1nnc(-c2ccco2)o1)NCC(=O)c1ccccc1,-11.8%,
CCSc1sc(CC)cc1C=O,-5.26%,
COc1cccc(COc2ccc(N(C)S(=O)(=O)c3ccccc3)cc2)c1,,16.4 µM (active)
COc1cccc(CNS(=O)(=O)c2csc(C(N)=O)c2)c1,1.51%,
COc1ccc2sc(-c3ccc(N(C)C)cc3)c(-c3ccc4cc[nH]c4c3)c2c1,-18%,
CCCCCCCCN1C(=O)[C@H](CC(=O)NCc2cccc3ccccc23)C[C@@]2(C(=O)OC)CCCCC=C12,,20.6 µM (active)
CC(=O)Nc1ccc(S(=O)(=O)N2CCC(C(=O)NC3CC3)CC2)cc1,15.7%,
CCc1ccc(Oc2coc3cc(OC(=O)c4cc5ccccc5oc4=O)ccc3c2=O)cc1,-9.4%,
O=C(NCc1ccco1)C1CCCN1S(=O)(=O)c1ccccc1C(F)(F)F (configuration not stated),-18.2%,
O=C(C1=C[C@H](c2coc3ccccc3c2=O)C[C@H](OCc2ccc(CO)cc2)O1)N1CCN(Cc2ccccc2)CC1,,18.4 µM (active)
O=C(Nc1ccccc1F)C1C2C=CC3(O2)C1C(=O)N(c1cccnc1)C3C(=O)NC1CCCCC1 (configuration not stated),-2.74%,
Cc1cccc(NC(=O)Cn2c(=O)n(CCC(C)C)c(=O)c3cccnc32)c1,-23.8%,

SMILES,"activity change, negative = growth inhibition",Potency
Cc1ccc(C)c(NC(=O)Cn2ccn(-c3ccc(F)cc3)c(=O)c2=O)c1,18%,
COc1cc(Cl)c(C)cc1NC(=O)CSc1nnc(-c2cccnc2)n1Cc1ccco1,-22.2%,
Cc1nc2nc[nH]n2c(=O)c1NC(=O)c1cccc(OCC(C)C)c1,-10.7%,
NS(=O)(=O)c1ccc(NC(=S)NNC(=O)c2cccs2)cc1,-24.8%,
Cc1ccc(-c2nc3ccccc3[nH]c2=O)cc1,8.47%,
CC(=O)Nc1ccc(S(=O)(=O)Oc2ccc(Br)cc2C(=S)N2CCOCC2)cc1,-11.6%,
Cc1csc(NC(=O)c2ccc(-c3ccc(Cl)cc3Cl)o2)n1,,5.17 µM (active)
CN1CCN(CC(=O)Nc2cccc([N+](=O)[O-])c2)CC1,-6.25%,
CN1C(=O)c2ccc(C(=O)Nc3ccc(Br)cn3)cc2C1=O,12.5%,
CCCC(CCC(=O)OC)(C(=O)OCC)c1csc(N)n1 (configuration not stated),-2.44%,
O=S(=O)(c1ccccc1)c1nc(-c2ccccc2)oc1NCCCN1CCOCC1,-16.3%,
O=Cc1c(NCCCN2CCCC2=O)c2ccccc2[nH]c1=O,-12.5%,
CC(C)OC(=O)C(C#N)c1nc2ccccc2nc1N1CCN(Cc2ccccc2)CC1 (configuration not stated),,23.1 µM (active)
Cc1nc2c(-c3ccc(F)cc3)c(C)nn2c(C)c1CCC(=O)N1CCN(c2ccccn2)CC1,-25.4%,
Cc1cccc(-n2c(=O)c3c(c4cc(C)ccc4n3C)n(CC(=O)Nc3ccccc3Cl)c2=O)c1,-9.55%,
O=C(/C=C/c1ccc(Cl)cc1)N1CCN(c2ccccc2[N+](=O)[O-])CC1,-28.2%,
COc1ccc(CCNC(=O)COC(=O)C2CCCCC2)cc1,0.441%,
COc1ccc(/C=C2/C(=O)OCc3cc(OC)c(OC)cc32)c(OC)c1,,29.1 µM (active)
CCCC/C(C)=N/NC(=O)NC1CCCCC1,-7.22%,
